According to PubChem BioAssay AID1347076 (National Center for Advancing Translational Sciences (NCATS), 2019):
Screen size: about 400,000 compounds; about 13,000 (3.2%) were called active. A call without a number means that no potency is given here. Roughly 18% stayed inconclusive and do not appear here. Calls follow the shape of the dose curve; as a rule, active = well fitted cell-killing curve with a large enough effect; inconclusive = small, poorly fitted or top-dose-only effect, or effect the other way; inactive = flat fitted curve, though single readings scatter. The sample as a whole holds a higher share of actives than the screen did.

experiment: qHTS assay for MDR1-selective chemotherapeutics: Primary screen using the drug-selected MDR subline cells KB-V1; conditions: KB-V1 MDR cells viability, CellTiter-Glo, 72 h; series mostly up to 46.1 µM; also: nearly all actives have a fitted effect of over 60% in size
Outline: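 In this primary screen, KB-V1 cells overexpressing P-gp are incubated with library compounds (lowest to highest concentration) for 72 h at 37 degrees C before a luminescent ATP viability read.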
Potency is read from the fitted curve at half-maximal effect.

SMILES	Potency
O=C(Nc1ccc(OC(F)(F)F)cc1)c1ccc2c(c1)no[n+]2[O-]	20.6 µM (active)
O=C(NNS(=O)(=O)c1ccc(F)cc1)c1ccc([N+](=O)[O-])cc1Cl	inactive
CCCc1nc2ccccc2c(=O)n1/N=C/c1ccc(O)c(O)c1	inactive
CCOc1ccc(CN(Cc2ccco2)S(=O)(=O)c2ccc(-n3cnnn3)c(OC)c2)cc1	inactive
c1ccc(Cn2nnc3c(NCC4CC4)ncnc32)cc1	inactive
O=C(c1ccccc1)N1N=C(c2ccccc2O)CC1c1ccc(Br)cc1 (stereo unspecified)	inactive
CCC(=O)N1c2ccccc2CC1C(=O)N1CCN(c2cccc(OC)c2)CC1 (stereo unspecified)	inactive
CC(C)C(=O)N1CCN(c2nc(-c3ccccc3)c3c(c2C#N)CC(C)(C)OC3)CC1	inactive
CCn1c(NCCc2ccc(OC)c(OC)c2)nc2c1c(=O)n(C)c(=O)n2C	4.61 µM (active)
Oc1c(C(c2ccccn2)N2CCOCC2)ccc2cccnc12 (stereo unspecified)	inactive
COc1ccc2c(c1)CCc1c(C(=O)Nc3c(C)n(C)n(-c4ccccc4)c3=O)noc1-2	18.4 µM (active)
CCC(Oc1ccccc1)C(=O)OCC(=O)Nc1c(C)nn(-c2ccccc2)c1C (stereo unspecified)	inactive
CCc1ccc(Sc2cc(C(=O)NCCCOC(C)C)c3ccccc3n2)cc1	inactive
CC(C)CCC(=O)Nc1cc(S(=O)(=O)N2CCOCC2)ccc1N1CCCC1	inactive
Cn1c(=O)n(C)c2cc(S(=O)(=O)N3CCCc4ccccc43)ccc21	8.2 µM (active)
Cc1ccc(-c2n[nH]c(=S)n2/N=C/c2cc3c(cc2[N+](=O)[O-])OCO3)cc1	8.2 µM (active)
O=C1CCC[C@@H]2C[C@@]3(C[C@@H]4CCN1[C@H]24)Nc1ccccc1NC3=NCc1ccccc1	inactive
CC1(Oc2ccc(Cl)cc2)CCN(Cc2csc3ccccc23)C1 (stereo unspecified)	inactive
N#CCSc1nc2c(c(=O)n1Cc1ccccc1)C1(CCCC1)Cc1ccccc1-2	inactive
CC(C)(O)C#Cc1ccc(CN2CCC(CO)(CCc3ccccc3)CC2)cc1	inactive
CCc1cc(C(=O)N(CC)CC(=O)Nc2c(F)cccc2F)sc1C	inactive
Cc1c(NC(=O)c2cc(=O)c3ccccc3o2)c(=O)n(-c2ccccc2)n1C	inactive
CC(=C/c1ccccc1)/C=N/NC(=O)c1cc(C)oc1C	14.6 µM (active)
CCOc1ccc2nc(N3CCCC(C(=O)Nc4cc(C)ccc4C)C3)sc2c1 (stereo unspecified)	inactive
COc1cc(F)ccc1-c1cc(C(=O)NCC2CCCCC2)[nH]n1	inactive
O=S1(=O)CC(N2CCN(CCO)CC2)CN1Cc1cn(Cc2cccc(Cl)c2)nn1 (stereo unspecified)	inactive

SMILES	Potency
O=C(C(=O)N1CCN(c2ccccc2)CC1)c1ccc2c(c1)OCO2	inactive
COc1ccc(-c2nc3cnccn3c2NC2CCCCC2)cc1-c1cccc(Cl)c1	14.6 µM (active)
CN(c1ccccc1)S(=O)(=O)c1cccc(NC(=O)Cc2ccc(Cl)cc2)c1	5.8 µM (active)
O=C(Nc1cccnc1)c1noc2c1CCCCC2	23.1 µM (active)
Cc1cccc(N(CC(=O)N2CCCC2)S(C)(=O)=O)c1C	inactive
CCCNC(=O)C[C@@H]1CC[C@@H]2[C@H](COC[C@H](O)CN2C(=O)c2cc(Cl)cc(Cl)c2)O1	inactive
CCC(C)(C)n1nnnc1CN1CCN(c2nc3ccc(C)cc3cc2C#N)CC1	23.1 µM (active)
CSCCC(NC(=O)c1ccccc1)C(=O)N1CCCCCCC1 (stereo unspecified)	inactive
Cc1cc(OCC(=O)Nc2nccs2)c2c(C)c(C)c(=O)oc2c1	inactive
CCC1=Nc2cc(C(=O)NCCN3CCCC3)ccc2Sc2ccc(C)cc21	inactive
CC(C)c1ccc(NC(=O)CN(C)S(=O)(=O)c2ccc3c(c2)c(=O)n(C)c(=O)n3C)cc1	inactive
O=C(COC(=O)Cc1ccc(Cl)cc1Cl)NCc1ccco1	inactive
O=C(NCc1ccco1)c1ccc(Cn2c(=O)c3sccc3n(Cc3ccc(F)cc3)c2=O)cc1	inactive
O=C1CC2(CCCCC2)Oc2ccc(OCC(=O)N3CCOCC3)cc21	11.6 µM (active)
COc1ccc(C(C)(NC(C)=O)c2nc(-c3ccc(S(C)(=O)=O)cc3)cs2)cc1 (stereo unspecified)	inactive
CCc1c(C)nc(N2CCN(Cc3ccccc3)CC2)[nH]c1=O	inactive
Cc1cc(Cl)ccc1-c1nc(NCCN(C)C)nc2ccsc12	inactive
C[C@H]1CN([C@@H](C)CO)S(=O)(=O)c2ccc(-c3cccc(F)c3)cc2O[C@@H]1CN(C)C	inactive
CC(C)OC(=O)c1ccc(NCc2cc(O)ccc2O)cc1Cl	inactive
CCn1cc(CN2CCC(C(=O)Nc3cccc(-c4cccc(Cl)c4)c3)CC2)cn1	inactive
CN(CC(=O)Nc1ccccc1F)S(=O)(=O)c1ccc2c(c1)c(=O)n(C)c(=O)n2C	inactive
COc1ccc(/C=C(/CC(=O)Nc2ccc(C)cc2)c2nc3ccccc3s2)cc1	inactive
O=C(COc1ccccc1C(=O)Nc1ccccc1)Nc1cccc(F)c1	inactive
Cc1c(CN2CC[C@@H](N3CCN(c4ccccn4)CC3)[C@H](O)C2)[nH]c2ccc(F)cc12	inactive
CC1(C(=O)NS(=O)(=O)c2ccccc2)CCN1C(=O)c1ccccc1 (stereo unspecified)	inactive
CCc1nc2ccc(C(=O)N3CCN(c4cc(Cl)ccc4C)CC3)cc2nc1CC	inactive

SMILES	Potency
COc1ccc(N2CCN(C(=O)C3CCN(C(=O)c4ccccc4Cl)CC3)CC2)cc1	inactive
COc1ccc(S(=O)(=O)N2CCC(C(=O)N3CCOCC3)CC2)cc1OC	inactive
O=C(C1CCN(S(=O)(=O)c2ccc(Br)s2)CC1)N1CCN(c2ccccc2)CC1	inactive
COc1cccc(N(CC(=O)NC2CCCC2)C(=O)Cn2nnc(-c3ccc(C)cc3)n2)c1	inactive
CC(=O)c1ccc(NC(=O)CSc2nc3ccccc3c(=O)n2CCCN2CCOCC2)cc1	inactive
O=C(CCn1c(SCC(=O)c2ccccc2)nc2ccccc2c1=O)NCc1ccc(F)cc1	7.31 µM (active)
Cc1cc(C)cc(NS(=O)(=O)c2ccc(Oc3ncc(C(F)(F)F)cc3Cl)cc2)c1	16.4 µM (active)
COCc1ccc(C(=O)N2CCc3c([nH]c4ccccc34)C2c2ccccn2)s1 (stereo unspecified)	18.4 µM (active)
O=C(Nc1ccc(F)cc1)Nc1nnc([C@H]2C[C@H](O)[C@@H](CO)O2)s1	inactive
CCN(CC)C(=O)C1CCCN(Cc2cccc(Cl)c2)C1 (stereo unspecified)	inactive
O=C1NC[C@H](Cc2ccc(O)cc2)N(C[C@@H]2CCCN2C[C@H](Cc2ccccc2)N2C[C@H](Cc3ccccc3)N(CC3CCCCC3)C(=O)C2=O)C1=O	inactive
CC(C)(C)c1ccc(C(=O)NCc2ccco2)cc1	inactive
NC(=O)CSc1nnc(-c2cccc(S(=O)(=O)N3CCOCC3)c2)o1	inactive
COc1ccc(C(=O)NC2CC2)cc1OC1CCN(Cc2ccc(SC)cc2)CC1	inactive
O=C(CSc1ccccc1)Nc1cc(Cl)ccc1Oc1ccccc1	18.4 µM (active)
CC1=C(C(=O)OCC(C)C)C(c2ccc(OCc3ccccc3)cc2)N2C(=O)CCSC2=N1 (stereo unspecified)	inactive
Cn1nnnc1SCC(=O)Nc1cccc(S(=O)(=O)N2CCCCC2)c1	20.6 µM (active)
Cc1nc(C(F)(F)F)ccc1C(=O)N1CCC1(C)C(=O)NS(=O)(=O)c1ccccc1 (stereo unspecified)	inactive
CC(C)CN1C(=O)CN(S(C)(=O)=O)CC1(C)C(=O)NCc1ccccc1 (stereo unspecified)	inactive
CCCCC(=O)N/N=C(\C)CC(=O)Nc1cc(Cl)ccc1OC	inactive
CCOC(=O)N1CCN(C(=O)c2ccc(S(=O)(=O)Nc3cccc(C(F)(F)F)c3)cc2)CC1	inactive
COc1ccc(C(CNC(=O)CSc2ccccc2)N2CCOCC2)cc1 (stereo unspecified)	inactive
O=C(O)C1=C/C(=C/C=[N+]2c3cc(O)c(O[C@H]4OC(CO)[C@@H](O)[C@@H](O)[C@@H]4O)cc3C[C@@H]2C(=O)[O-])C[C@H](C(=O)O)N1 (stereo partly specified)	inactive
CCc1ccc([C@@H]2CC(=O)[C@@H]3CN(S(=O)(=O)c4ccc(C)cc4)[C@H](c4ccc(Cl)cc4)C[C@@H]3N2S(=O)(=O)c2ccc(C)cc2)cc1	inactive
CC(=O)NC1=NN(C(C)=O)C(C)(c2ccc(C)cc2)S1 (stereo unspecified)	inactive
CC(=O)c1cccc(-c2cnc3c(NC=O)cc(-c4ccc(N5CCN(C)CC5)cc4)cn23)c1	inactive

SMILES	Potency
COc1ccc(C(=O)COC(=O)c2c(C)noc2C)cc1Cl	inactive
CCOC(=O)N1CCN(C(=O)C[C@@H]2C[C@@]3(C(=O)OC)CCCCC=C3N(CCC3=CCCCC3)C2=O)CC1	inactive
COc1ccc(NC(=O)C[C@H]2C(=O)N(CCc3ccccc3)C[C@@H]2C)cc1	inactive
O=C(NCCc1ccccc1)c1ccc2c(c1)N(Cc1ccccc1)CCS2	inactive
Cc1[nH]c2ccccc2c1C(=O)CN1CC(C)CC(C)C1 (stereo unspecified)	inactive
COc1ccc(C(=O)OC(C)C(=O)NC2CCCC2)cc1S(=O)(=O)N1CCOCC1 (stereo unspecified)	inactive
CCCCNC(=O)C1CCCN(c2nnc(C)c3c(C)n(-c4ccc(Cl)cc4)nc23)C1 (stereo unspecified)	inactive
CCc1ccccc1NC(=O)c1ccc2nc(CCc3ccccc3)oc2c1	inactive
COC(=O)CN(c1nc(C)c(Cl)c(OC)n1)S(=O)(=O)c1ccc(C)cc1	13 µM (active)
CCn1c(Cc2ccc(OC)cc2)nnc1SCC(=O)Nc1ccc(N2CCOCC2)cc1	inactive
CN(CC(=O)Nc1cccc2c1CCCC2)S(=O)(=O)c1ccc(Cl)cc1	inactive
Oc1c(CN2CCCC2)cc(COCc2ccccc2)c2cccnc12	20.6 µM (active)
CCOC(=O)c1ccc2[nH]c3c(c2c1)CCCC3NC=O (stereo unspecified)	inactive
CN(C)C(=S)N=c1ssc(=S)n1Cc1ccco1	4.11 µM (active)
O=C(NCCOc1ccccc1)c1ccccc1F	inactive
Cc1nnc(OCC(=O)NCCC2=CCCCC2)c2ccccc12	inactive
O=[N+]([O-])c1cc(-c2nc(-c3ccccc3)no2)ccc1NCc1ccco1	inactive
CC1(C(=O)NCc2ccccc2)CSCC(=O)N1CCCn1ccnc1 (stereo unspecified)	inactive
O=C(CSc1ccc(-c2ccc(F)cc2)nn1)Nc1ccc2c(c1)OCCO2	inactive
O=C(Cc1ccccc1)NCc1ccc(F)cc1	inactive
COc1cc(OC)cc(C(=O)N[C@H](C(=O)Nc2nc3ccccc3[nH]2)C(C)C)c1	14.6 µM (active)
Cc1nn(Cc2ccc(Cl)cc2)c(Cl)c1/C=N/NC(=O)c1cccnc1	inactive
CCN(CC)C(=O)CN(c1cccc(OC)c1)S(=O)(=O)c1ccc(C)cc1	inactive
